# Measurements: PubChem BioAssay (NCI)
# Compounds without any hit were thinned out: in the full panel of roughly 79,000, 15% have a hit. Values without a mark were called inactive. The source made the active and inactive calls. Cut-off read from the data, not from the text of the source: active = growth inhibition above about 70%; inactive = the rest.
# Legend:
# [1] = NCI Yeast Anticancer Drug Screen. Data for the rad50 strain (AID 155);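 note: 0% = growth of vehicle-only cultures of the same strain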; settings: S. cerevisiae rad50 strain growth inhibition, hits give high values
# Procedure, shortened: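 DNA repair mutant yeast, compound exposure, growth read-out; inhibition is taken relative to vehicle.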
# [2] = NCI Yeast Anticancer Drug Screen. Data for the mec2-1 strain (AID 157); settings: S. cerevisiae mec2-1 strain, hits give high values
# Procedure, shortened: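 Each compound was tested on mec2-1 yeast, a strain altered in DNA damage repair or cell cycle control. Growth inhibition is reported relative to vehicle.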
# [3] = NCI Yeast Anticancer Drug Screen. Data for the sgs1 mgt1 strain (AID 161);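 note: 0% = growth of cultures given vehicle only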; settings: S. cerevisiae sgs1 mgt1 strain, hits give high values
# Procedure, shortened: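 Genetically altered yeast, compound exposure, growth inhibition relative to vehicle.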
# [4] = NCI Yeast Anticancer Drug Screen. Data for the cln2 rad14 strain (AID 165);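 note: 0% = growth equal to vehicle treated cultures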; settings: S. cerevisiae cln2 rad14 strain, hits give high values
# Procedure, shortened: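 Test compounds were added to cln2 rad14 yeast cultures; inhibition of growth was then determined by comparison with vehicle treatment.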
# [5] = NCI Yeast Anticancer Drug Screen. Data for the bub3 strain (AID 167); settings: S. cerevisiae bub3 mutant strain, hits give high values
# Procedure, shortened: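 In this screen, a yeast mutant lacking normal mitotic checkpoint function is challenged with compound. Relative growth versus vehicle gives the inhibition value.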
# [6] = NCI Yeast Anticancer Drug Screen. Data for the mlh1 rad18 strain (AID 175); settings: S. cerevisiae mlh1 rad18 strain growth inhibition, hits give high values
# Procedure, shortened: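 Inhibition values reflect reduced growth of mutant yeast versus vehicle-treated controls following compound exposure; the mutations affect DNA damage repair.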
# [7] = NCI Yeast Anticancer Drug Screen. Data for the wt1 strain (AID 149);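 note: 0% = growth of vehicle-treated wt1 cultures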; settings: S. cerevisiae wt1 strain (SPY 50644) growth inhibition, hits give high values
# Procedure, shortened: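 wt1 strain grown with compound or vehicle; inhibition taken from the growth difference.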
# [8] = NCI Yeast Anticancer Drug Screen. Data for the rad50EPP+ strain (AID 151);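 note: 0% = growth of vehicle-treated control cultures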; settings: S. cerevisiae rad50 mutant strain, hits give high values
# Procedure, shortened: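 Genetically defined yeast (rad50EPP+, DNA damage repair alteration) is grown with compound, and inhibition of growth is expressed relative to vehicle-treated controls.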
# [9] = NCI Yeast Anticancer Drug Screen. Data for the CLN2oe strain (AID 163);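 note: 0% = growth of vehicle-only control cultures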; settings: S. cerevisiae CLN2oe strain, hits give high values
# Procedure, shortened: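 First, the altered yeast strain was treated with each compound; second, its growth was measured; finally, inhibition was derived by comparison with vehicle controls.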
# [10] = NCI Yeast Anticancer Drug Screen. Data for the wt2 strain (AID 169);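 note: 0% = growth of vehicle-treated yeast cultures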; settings: S. cerevisiae wt2 strain growth inhibition, hits give high values
# Procedure, shortened: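 The panel's yeast strains carry defined changes in DNA repair or cell cycle genes. Each strain is grown with compound, and growth loss is scored relative to vehicle.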
# [11] = NCI Yeast Anticancer Drug Screen. Data for the mlh1 strain (AID 171);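 note: 0% = growth of vehicle-treated control cultures of the same strain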; settings: S. cerevisiae mlh1 strain growth inhibition, hits give high values
# Procedure, shortened: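 Inhibition values reflect reduced yeast growth in the presence of compound, referenced to vehicle controls, using a strain chosen for its alteration in DNA repair or cell cycle control.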
# [12] = NCI Yeast Anticancer Drug Screen. Data for the sgs1 strain (AID 173);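 note: 0% = growth of vehicle-only control cultures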; settings: S. cerevisiae sgs1 mutant, hits give high values
# Procedure, shortened: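 Vehicle-treated cultures served as reference for growth inhibition of a yeast strain altered in DNA damage repair or cell cycle control after compound exposure.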
# [13] = NCI Yeast Anticancer Drug Screen. Data for the rad18 strain (AID 177); settings: S. cerevisiae rad18 mutant growth inhibition, hits give high values
# Procedure, shortened: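 Steps: expose repair-mutant yeast to compound; measure growth; express as inhibition relative to vehicle control.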
# [14] = at 5.0 µM (retest, dose inferred, filed as 0.5)
# [15] = at 50.0 µM (retest, dose inferred, filed as 5.0)
compound,measurement,setting,value
CC(=O)[O][Hg][c]1c(C)c(C)c(C)c(C)c1C,growth inhibition,[1]; [14],98% (active)
same,growth inhibition,[1]; [15],97% (active)
same,growth inhibition,[1]; at 50.0 µM,87.5% (active)
same,growth inhibition,[2]; [14],98% (active)
same,growth inhibition,[2]; [15],97% (active)
same,growth inhibition,[2]; at 50.0 µM,90.1% (active)
same,growth inhibition,[3]; [14],99% (active)
same,growth inhibition,[3]; [15],98% (active)
same,growth inhibition,[3]; at 50.0 µM,90.7% (active)
same,growth inhibition,[4]; [14],98% (active)
same,growth inhibition,[4]; [15],98% (active)
same,growth inhibition,[4]; at 50.0 µM,89.8% (active)
same,growth inhibition,[5]; [14],98% (active)
same,growth inhibition,[5]; [15],97% (active)
same,growth inhibition,[5]; at 50.0 µM,88.5% (active)
same,growth inhibition,[6]; [14],98% (active)
same,growth inhibition,[6]; [15],96% (active)
C1CN([PH+](N2CC2)N2CC2)CCO1.C1CN([PH+](N2CC2)N2CC2)CCO1.[I][Pt][I],growth inhibition,[1]; [14],0%
same,growth inhibition,[1]; [15],9%
same,growth inhibition,[1]; at 50.0 µM,36.8%
same,growth inhibition,[2]; [14],2%
same,growth inhibition,[2]; [15],5%
same,growth inhibition,[2]; at 50.0 µM,23.7%
same,growth inhibition,[3]; [14],1%
same,growth inhibition,[3]; [15],5%
same,growth inhibition,[3]; at 50.0 µM,52.2%
same,growth inhibition,[4]; [14],4%
same,growth inhibition,[4]; [15],1%
same,growth inhibition,[4]; at 50.0 µM,17.9%
same,growth inhibition,[5]; [14],1%
same,growth inhibition,[5]; [15],15%
same,growth inhibition,[5]; at 50.0 µM,96.5% (active)
Cc1cc(C)c(O)c(C)c1.[Hg],growth inhibition,[1]; [14],99% (active)
same,growth inhibition,[1]; [15],98% (active)
same,growth inhibition,[1]; at 50.0 µM,99.5% (active)
same,growth inhibition,[2]; [14],99% (active)
same,growth inhibition,[2]; [15],99% (active)
same,growth inhibition,[2]; at 50.0 µM,99.5% (active)
same,growth inhibition,[3]; [14],99% (active)
same,growth inhibition,[3]; [15],99% (active)
same,growth inhibition,[3]; at 50.0 µM,99.5% (active)
same,growth inhibition,[4]; [14],99% (active)
same,growth inhibition,[4]; [15],99% (active)
same,growth inhibition,[4]; at 50.0 µM,99.4% (active)
same,growth inhibition,[5]; [14],98% (active)
same,growth inhibition,[5]; [15],99% (active)
same,growth inhibition,[5]; at 50.0 µM,99.3% (active)
O=c1c2ccccc2[se]n1-c1cccnc1,growth inhibition,[7]; at 1.2 µM,-5%
same,growth inhibition,[7]; at 3.7 µM,-6%
same,growth inhibition,[7]; at 11.0 µM,21%
same,growth inhibition,[7]; at 33.0 µM,29%
same,growth inhibition,[7]; at 100.0 µM,56%
same,growth inhibition,[8]; at 1.2 µM,67%
same,growth inhibition,[8]; at 3.7 µM,94% (active)
same,growth inhibition,[8]; at 11.0 µM,98% (active)
same,growth inhibition,[8]; at 33.0 µM,98% (active)
same,growth inhibition,[8]; at 100.0 µM,87% (active)
same,growth inhibition,[1]; at 1.2 µM,-6%
same,growth inhibition,[1]; at 3.7 µM,27%
same,growth inhibition,[1]; [14],8%
same,growth inhibition,[1]; at 11.0 µM,65%
same,growth inhibition,[1]; at 33.0 µM,92% (active)
same,growth inhibition,[1]; [15],64%
same,growth inhibition,[1]; at 50.0 µM,23.1%
same,growth inhibition,[1]; at 100.0 µM,90% (active)
same,growth inhibition,[2]; at 1.2 µM,-18%
same,growth inhibition,[2]; at 3.7 µM,20%
same,growth inhibition,[2]; [14],-20%
same,growth inhibition,[2]; at 11.0 µM,77% (active)
same,growth inhibition,[2]; at 33.0 µM,98% (active)
same,growth inhibition,[2]; [15],55%
same,growth inhibition,[2]; at 50.0 µM,-6.2%
same,growth inhibition,[2]; at 100.0 µM,94% (active)
same,growth inhibition,[3]; [14],58%
same,growth inhibition,[3]; [15],21%
same,growth inhibition,[3]; at 50.0 µM,7.85%
same,growth inhibition,[9]; at 1.2 µM,24%
same,growth inhibition,[9]; at 3.7 µM,21%
same,growth inhibition,[9]; at 11.0 µM,58%
same,growth inhibition,[9]; at 33.0 µM,84% (active)
same,growth inhibition,[9]; at 100.0 µM,83% (active)
same,growth inhibition,[4]; [14],9%
same,growth inhibition,[4]; [15],40%
same,growth inhibition,[4]; at 50.0 µM,15.5%
same,growth inhibition,[5]; at 1.2 µM,8%
same,growth inhibition,[5]; at 3.7 µM,14%
same,growth inhibition,[5]; [14],-28%
same,growth inhibition,[5]; at 11.0 µM,81% (active)
same,growth inhibition,[5]; at 33.0 µM,98% (active)
same,growth inhibition,[5]; [15],38%
same,growth inhibition,[5]; at 50.0 µM,-6.15%
same,growth inhibition,[5]; at 100.0 µM,91% (active)
same,growth inhibition,[10]; at 1.2 µM,18%
same,growth inhibition,[10]; at 3.7 µM,18%
same,growth inhibition,[10]; at 11.0 µM,25%
same,growth inhibition,[10]; at 33.0 µM,42%
same,growth inhibition,[10]; at 100.0 µM,60%
same,growth inhibition,[11]; at 1.2 µM,36%
same,growth inhibition,[11]; at 3.7 µM,51%
same,growth inhibition,[11]; at 11.0 µM,98% (active)
same,growth inhibition,[11]; at 33.0 µM,99% (active)
same,growth inhibition,[11]; at 100.0 µM,93% (active)
same,growth inhibition,[12]; at 1.2 µM,23%
same,growth inhibition,[12]; at 3.7 µM,19%
same,growth inhibition,[12]; at 11.0 µM,80% (active)
same,growth inhibition,[12]; at 33.0 µM,96% (active)
same,growth inhibition,[12]; at 100.0 µM,82% (active)
same,growth inhibition,[6]; [14],-14%
same,growth inhibition,[6]; [15],89% (active)
same,growth inhibition,[6]; at 50.0 µM,43.9%
same,growth inhibition,[13]; at 1.2 µM,12%
same,growth inhibition,[13]; at 3.7 µM,-26%
same,growth inhibition,[13]; at 11.0 µM,3%
same,growth inhibition,[13]; at 33.0 µM,42%
same,growth inhibition,[13]; at 100.0 µM,58%
CCN1CCC(O)(c2ccc(Cl)c(Cl)c2)C(C(=O)c2ccc(Cl)c(Cl)c2)C1 (stereo not given),growth inhibition,[1]; [14],75% (active)
same,growth inhibition,[1]; [15],99% (active)
same,growth inhibition,[1]; at 50.0 µM,99.7% (active)
same,growth inhibition,[2]; [14],57%
same,growth inhibition,[2]; [15],100% (active)
same,growth inhibition,[2]; at 50.0 µM,99.6% (active)
same,growth inhibition,[3]; [14],78% (active)
same,growth inhibition,[3]; [15],99% (active)
same,growth inhibition,[3]; at 50.0 µM,99.7% (active)
same,growth inhibition,[4]; [14],60%
same,growth inhibition,[4]; [15],99% (active)
same,growth inhibition,[4]; at 50.0 µM,98.9% (active)
same,growth inhibition,[5]; [14],71% (active)
same,growth inhibition,[5]; [15],98% (active)
same,growth inhibition,[5]; at 50.0 µM,98.8% (active)
CC(=O)[O-].O=C([CH-]C(=O)c1ccccc1)c1ccccc1.O=C([CH-]C(=O)c1ccccc1)c1ccccc1.[Sm+3],growth inhibition,[1]; at 1.2 µM,9%
same,growth inhibition,[1]; at 3.7 µM,-5%
same,growth inhibition,[1]; [14],55%
same,growth inhibition,[1]; at 11.0 µM,79% (active)
same,growth inhibition,[1]; at 33.0 µM,96% (active)
same,growth inhibition,[1]; [15],55%
same,growth inhibition,[1]; at 50.0 µM,90.8% (active)
same,growth inhibition,[1]; at 100.0 µM,98% (active)
same,growth inhibition,[2]; at 1.2 µM,-2%
same,growth inhibition,[2]; at 3.7 µM,5%
same,growth inhibition,[2]; [14],42%
same,growth inhibition,[2]; at 11.0 µM,47%
same,growth inhibition,[2]; at 33.0 µM,97% (active)
same,growth inhibition,[2]; [15],42%
same,growth inhibition,[2]; at 50.0 µM,93% (active)
same,growth inhibition,[2]; at 100.0 µM,98% (active)
same,growth inhibition,[3]; [14],50%
same,growth inhibition,[3]; [15],50%
same,growth inhibition,[3]; at 50.0 µM,92.8% (active)
same,growth inhibition,[5]; at 1.2 µM,16%
same,growth inhibition,[5]; at 3.7 µM,19%
same,growth inhibition,[5]; [14],52%
same,growth inhibition,[5]; at 11.0 µM,84% (active)
same,growth inhibition,[5]; at 33.0 µM,97% (active)
same,growth inhibition,[5]; [15],52%
same,growth inhibition,[5]; at 50.0 µM,90.8% (active)
same,growth inhibition,[5]; at 100.0 µM,98% (active)
same,growth inhibition,[6]; [14],44%
same,growth inhibition,[6]; [15],44%
same,growth inhibition,[6]; at 50.0 µM,90.2% (active)
Cc1ccc(C#CCN2CCCCC2)cn1,growth inhibition,[1]; [14],-142%
same,growth inhibition,[1]; [15],-82%
same,growth inhibition,[1]; at 50.0 µM,4.45%
same,growth inhibition,[2]; [14],-77%
same,growth inhibition,[2]; [15],-47%
same,growth inhibition,[2]; at 50.0 µM,11.1%
same,growth inhibition,[3]; [14],-64%
same,growth inhibition,[3]; [15],-22%
same,growth inhibition,[3]; at 50.0 µM,22.8%
same,growth inhibition,[4]; [14],-60%
same,growth inhibition,[4]; [15],-46%
same,growth inhibition,[4]; at 50.0 µM,69.2%
same,growth inhibition,[5]; [14],-66%
same,growth inhibition,[5]; [15],-54%
same,growth inhibition,[5]; at 50.0 µM,-0.5%
